In PubChem BioAssay (NCI):
Values joined by “and” are separate entries in the source; they are usually repeats but may differ in a detail not shown here. Identical values can stand only once. This is part of a sample that, as a whole, favours compounds with a hit. Of some 79,000 tested, about 15% had one in any assay. Values without a mark were called inactive. Active and inactive are the calls of the source. Cut-off read from the data, not from the text of the source: active = growth inhibition above about 70%; inactive = the rest.

What was measured:
[1] = NCI Yeast Anticancer Drug Screen. Data for the rad50 strain (AID 155);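 note: 0% = growth of vehicle-only cultures of the same strain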; conditions: S. cerevisiae rad50 strain growth inhibition; at 50.0 µM; hits give high values
Procedure, shortened: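 Genetically altered yeast (DNA repair pathway); compound treatment; growth inhibition vs vehicle ctrl.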

[2] = NCI Yeast Anticancer Drug Screen. Data for the mec2-1 strain (AID 157); conditions: S. cerevisiae mec2-1 strain, at 50.0 µM, hits give high values
Procedure, shortened: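 Test agents were screened against the mec2-1 yeast strain, with defined DNA repair or cell cycle alteration. Growth was scored as inhibition against vehicle-only controls.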

[3] = NCI Yeast Anticancer Drug Screen. Data for the sgs1 mgt1 strain (AID 161);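 note: 0% = growth of cultures given vehicle only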; conditions: S. cerevisiae sgs1 mgt1 strain, at 50.0 µM, hits give high values
Procedure, shortened: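 Mutant yeast exposed to compound; growth scored against vehicle-only wells.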

[4] = NCI Yeast Anticancer Drug Screen. Data for the cln2 rad14 strain (AID 165);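 note: 0% = growth equal to vehicle treated cultures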; conditions: S. cerevisiae cln2 rad14 strain, at 50.0 µM, hits give high values
Procedure, shortened: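 Growth of compound-exposed yeast (cln2 rad14 genotype) measured and expressed as inhibition relative to vehicle.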

[5] = NCI Yeast Anticancer Drug Screen. Data for the bub3 strain (AID 167); conditions: S. cerevisiae bub3 mutant strain, at 50.0 µM, hits give high values
Procedure, shortened: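 Yeast carrying a defined mutation is treated with each compound, and growth is compared with that of vehicle-exposed cells to give inhibition.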

[6] = NCI Yeast Anticancer Drug Screen. Data for the mlh1 rad18 strain (AID 175); conditions: S. cerevisiae mlh1 rad18 strain growth inhibition; at 50.0 µM; hits give high values
Procedure, shortened: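 In this whole-cell yeast screen, a strain with altered DNA damage repair is challenged with compound, and its growth is measured against matched vehicle-treated controls.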

SMILES: c1ccc(C2=NC(c3ccccc3)N3CC23c2ccccc2)cc1 (stereo not given)
- growth inhibition [1]: 12.8%
- growth inhibition [2]: 15.2%
- growth inhibition [3]: 5.05%
- growth inhibition [4]: -7.6%
- growth inhibition [5]: 15.2%
- growth inhibition [6]: 24.4%

SMILES: CCOP(=O)(NC12CC3CC(CC(C3)C1)C2)OCC
- growth inhibition [1]: -1.5%
- growth inhibition [2]: 8.2%
- growth inhibition [3]: -7.5%
- growth inhibition [4]: 5.25%
- growth inhibition [5]: 19.6%
- growth inhibition [6]: -18.2%

SMILES: COc1ccc(CC#N)cc1
- growth inhibition [1]: -51.1%
- growth inhibition [2]: -5.25%
- growth inhibition [3]: 19.4%
- growth inhibition [4]: -35%
- growth inhibition [5]: 1.4%
- growth inhibition [6]: 15.2%

SMILES: O=C1OC(=O)C2C3C=CC(O3)C12 (stereo not given)
- growth inhibition [1]: -9.15% and -16.2% and 22.6%
- growth inhibition [2]: -14.2% and -0.8% and -0.1%
- growth inhibition [3]: -25.2% and 3.95% and 14.6%
- growth inhibition [4]: 6% and 1.55% and 10.6%
- growth inhibition [5]: -42.2% and -28.7% and 6.3%
- growth inhibition [6]: -6.4% and -16.8% and 19.6%

SMILES: CN(c1ccccc1)[N+](=O)[O-]
- growth inhibition [1]: -9.45%
- growth inhibition [2]: -12.2%
- growth inhibition [3]: -14.2%
- growth inhibition [4]: -5.1%
- growth inhibition [5]: -7.8%
- growth inhibition [6]: -5.3%

SMILES: CCN1CC2(CO)CCC(OC)C34C5CC6C(OC)CC(O)(C5C6OC)C(O)(C(OC)C23)C14 (stereo not given)
- growth inhibition [1]: 1.95%
- growth inhibition [2]: -16.6%
- growth inhibition [3]: 2.7%
- growth inhibition [4]: 9%
- growth inhibition [5]: -12.6%
- growth inhibition [6]: 6.75%

SMILES: CSC(SC)=C1C(=O)NC(=O)NC1=O
- growth inhibition [1]: -11.8%
- growth inhibition [2]: 1.65%
- growth inhibition [3]: 1.7%
- growth inhibition [4]: 10.2%
- growth inhibition [5]: -10.1%
- growth inhibition [6]: -16.4%

SMILES: [N-]=[N+]=NP1(=O)OC(c2ccccc2)=CCN1c1ccccc1 (stereo not given)
- growth inhibition [1]: -9.2%
- growth inhibition [2]: -9.5%
- growth inhibition [3]: -8.45%
- growth inhibition [4]: 20.7%
- growth inhibition [5]: 8.65%
- growth inhibition [6]: -4.1%

SMILES: O=[As](O)(O)c1ccccc1Cl
- growth inhibition [1]: 14.1%
- growth inhibition [2]: -13.4%
- growth inhibition [3]: -32.1%
- growth inhibition [4]: 4.55%
- growth inhibition [5]: 3.2%
- growth inhibition [6]: 16.6%

SMILES: CC(=N\O)/C(C)=N/O.CC(=N\O)/C(C)=N/O.[Ni]
- growth inhibition [1]: -5.1%
- growth inhibition [2]: 3.6%
- growth inhibition [3]: -7.35%
- growth inhibition [4]: 0.95%
- growth inhibition [5]: 5.4%
- growth inhibition [6]: -10.9%

SMILES: S=C=NCc1ccccc1
- growth inhibition [1]: -1.55%
- growth inhibition [2]: 2.65%
- growth inhibition [3]: 20.4%
- growth inhibition [4]: -12.9%
- growth inhibition [5]: 0.85%
- growth inhibition [6]: 1.9%

SMILES: CC(=O)c1ccccc1O
- growth inhibition [1]: 10.8% and 2.05%
- growth inhibition [2]: 11.4% and -10.9%
- growth inhibition [3]: -53.4% and -0.4%
- growth inhibition [4]: -13.4% and 2.05%
- growth inhibition [5]: -16.9% and 3.7%
- growth inhibition [6]: -29.4% and -4.5%

SMILES: NC(CCP(=O)(O)O)C(=O)O (stereo not given)
- growth inhibition [1]: 1.1% and -34.8%
- growth inhibition [2]: -3.5% and -15.6%
- growth inhibition [3]: -5.6% and -33.7%
- growth inhibition [4]: -3.25% and 6.1%
- growth inhibition [5]: 7.7% and -23.5%
- growth inhibition [6]: -5.75% and -18.1%

SMILES: S=C(Nc1ccccc1)Nc1ccc(N(CCCl)CCCl)cc1
- growth inhibition [1]: 17.6%
- growth inhibition [2]: 0%
- growth inhibition [3]: 12.6%
- growth inhibition [4]: -40.8%
- growth inhibition [5]: 10.1%
- growth inhibition [6]: 21.7%

SMILES: N/C(=N\S(=O)(=O)c1ccccc1)N[N+](=O)[O-]
- growth inhibition [1]: 5.15% and -5.6%
- growth inhibition [2]: -1.15% and -8.9%
- growth inhibition [3]: -9.05% and -5.2%
- growth inhibition [4]: -39.2% and -2.6%
- growth inhibition [5]: -9.25% and 7.05%
- growth inhibition [6]: 4.45% and -9.75%

SMILES: C1CN1Sc1nc(SN2CC2)nc(SN2CC2)n1
- growth inhibition [1]: -1.35%
- growth inhibition [2]: -5.55%
- growth inhibition [3]: 19.7%
- growth inhibition [4]: -73%
- growth inhibition [5]: 11.8%
- growth inhibition [6]: 27.3%

SMILES: COC(=O)Cc1ccccc1
- growth inhibition [1]: -4.4%
- growth inhibition [2]: 15.1%
- growth inhibition [3]: -31.8%
- growth inhibition [4]: 5.9%
- growth inhibition [5]: -50.5%
- growth inhibition [6]: -19.5%

SMILES: O=C1NC2(CCCCC2)C(=O)N1CCCCN(CCCl)CCCl
- growth inhibition [1]: 1%
- growth inhibition [2]: 9.8%
- growth inhibition [3]: 9.2%
- growth inhibition [4]: 5.2%
- growth inhibition [5]: 21.4%
- growth inhibition [6]: -5.85%

SMILES: C[C@]12CC[C@H]3[C@@H](CCC4=CC(=O)CC[C@@]43C)[C@@H]1CC[C@@H]2OC(=O)c1cccc2c(=O)c3ccccc3[nH]c12
- growth inhibition [1]: 30.6%
- growth inhibition [2]: 73% (active)
- growth inhibition [3]: 82.1% (active)
- growth inhibition [4]: 34.2%
- growth inhibition [5]: 71.2% (active)
- growth inhibition [6]: 4.1%

SMILES: CN(C)C1COC2Cc3ccccc3C1O2 (stereo not given)
- growth inhibition [1]: -25.6% and -13.6%
- growth inhibition [2]: -26.2% and -9.45%
- growth inhibition [3]: -3.65% and 1.7%
- growth inhibition [4]: -22.4% and 3.5%
- growth inhibition [5]: -0.15% and -8.75%
- growth inhibition [6]: -77.4% and -90.5%

SMILES: O=[As]c1ccc(C(=O)O)cc1 (stereo not given)
- growth inhibition [1]: 11.2%
- growth inhibition [2]: -8.75%
- growth inhibition [3]: 0.2%
- growth inhibition [4]: 19.3%
- growth inhibition [5]: -7.2%
- growth inhibition [6]: 23.2%

SMILES: CC(=O)OC1CC2(C)C3(CO3)C1OC1C=C(C)C(=O)C(O)C12CO (stereo not given)
- growth inhibition [1]: -10.4%
- growth inhibition [2]: -3.95%
- growth inhibition [3]: 2.75%
- growth inhibition [4]: 26.5%
- growth inhibition [5]: 8.7%
- growth inhibition [6]: 11.3%

SMILES: C[C@]12CCC(O)CC1=CC[C@@H]1[C@@H]2CC[C@]2(C)C(O)[C@H](n3ccnc3)C[C@@H]12 (stereo not given in full)
- growth inhibition [1]: 30.1%
- growth inhibition [2]: 33.6%
- growth inhibition [3]: -6.05%
- growth inhibition [4]: 25.1%
- growth inhibition [5]: -11.7%
- growth inhibition [6]: -13.4%

SMILES: C/C=C/COC(=O)CO[N+](=O)[O-]
- growth inhibition [1]: 2%
- growth inhibition [2]: -4.25%
- growth inhibition [3]: -5.3%
- growth inhibition [4]: -12.8%
- growth inhibition [5]: -0.5%
- growth inhibition [6]: -0.15%

SMILES: CCOC(=O)c1cc(N(CCCl)CCCl)ccc1OC(=O)CC
- growth inhibition [1]: 3.95%
- growth inhibition [2]: -6.9%
- growth inhibition [3]: 19.7%
- growth inhibition [4]: -32.2%
- growth inhibition [5]: 5.85%
- growth inhibition [6]: 30.1%

SMILES: C[CH2][Sn]([c]1ccccc1)[c]1ccccc1
- growth inhibition [1]: 33.1%
- growth inhibition [2]: 39.2%
- growth inhibition [3]: 40.3%
- growth inhibition [4]: 3.65%
- growth inhibition [5]: 35.5%
- growth inhibition [6]: 47.1%

SMILES: CC12CCC(=O)C=C1CCC1C2CCC2(C)C(OC(=O)C34C=CC(=O)C3C3C=CC4CC3)CCC12 (stereo not given)
- growth inhibition [1]: 31.4%
- growth inhibition [2]: -1.2%
- growth inhibition [3]: 14.3%
- growth inhibition [4]: 22.6%
- growth inhibition [5]: -4.45%
- growth inhibition [6]: 19.2%

SMILES: [Cl][Ni][Cl].[NH-]C1CCCCC1[NH-].[NH-]C1CCCCC1[NH-] (stereo not given)
- growth inhibition [1]: -22.9%
- growth inhibition [2]: -6.45%
- growth inhibition [3]: 0.85%
- growth inhibition [4]: -18.6%
- growth inhibition [5]: 11.8%
- growth inhibition [6]: -1.85%

SMILES: CSc1sc2ccccc2[s+]1
- growth inhibition [1]: -10.8%
- growth inhibition [2]: -5.4%
- growth inhibition [3]: -0.35%
- growth inhibition [4]: 10.6%
- growth inhibition [5]: 9.55%
- growth inhibition [6]: 3.35%

SMILES: O=[N+]([O-])c1cc(-c2ccc([As](=O)(O)O)cc2)ccc1[As](=O)(O)O
- growth inhibition [1]: 2.5%
- growth inhibition [2]: 4.4%
- growth inhibition [3]: -40%
- growth inhibition [4]: 9.5%
- growth inhibition [5]: -22%
- growth inhibition [6]: -4.15%

SMILES: CN(C)CCc1ccccc1
- growth inhibition [1]: -15.1%
- growth inhibition [2]: 2.35%
- growth inhibition [3]: 13.9%
- growth inhibition [4]: 20.8%
- growth inhibition [5]: -2.3%
- growth inhibition [6]: 11.1%

SMILES: CN1C(=O)N(C)C(O)C(Cl)(Br)C1=O (stereo not given)
- growth inhibition [1]: -0.5%
- growth inhibition [2]: 2.5%
- growth inhibition [3]: 7.3%
- growth inhibition [4]: 26.2%
- growth inhibition [5]: 5.9%
- growth inhibition [6]: 12.7%

SMILES: O=C(O)c1cc(C(=O)O)cc(S(=O)(=O)F)c1
- growth inhibition [1]: 13.5%
- growth inhibition [2]: 3.75%
- growth inhibition [3]: 19.6%
- growth inhibition [4]: 10.6%
- growth inhibition [5]: -4.05%
- growth inhibition [6]: 7.5%

SMILES: CC(Br)C(=O)NC(C)C(=O)O (stereo not given)
- growth inhibition [1]: -19.6% and -15.2%
- growth inhibition [2]: -16.6% and -19.9%
- growth inhibition [3]: -12.4%
- growth inhibition [4]: 5.75%
- growth inhibition [5]: -17.6%
- growth inhibition [6]: -28.6% and -21.2%

SMILES: C1CC[N-]CC1.CC(=N\O)/C(C)=N/O.CC(=N\O)/C(C)=N/O.C[CH-]C(C)O.[Co+2]
- growth inhibition [1]: -2%
- growth inhibition [2]: -7.15%
- growth inhibition [3]: 36.3%
- growth inhibition [4]: 8.2%
- growth inhibition [5]: -13.1%
- growth inhibition [6]: 39.9%
